Experimental findings from PubChem BioAssay AID651815 (National Center for Advancing Translational Sciences (NCATS), 2012) are described below.

In all, about 2,100 compounds went through this assay and about 1,100 (52%) were called active. Inconclusive results (about 29%) are left out. Calls follow the shape of the dose curve; as a rule, active = well fitted inhibition curve with a large enough effect; inconclusive = small, poorly fitted or top-dose-only effect; inactive = no such curve, though single readings can be large or run the other way. The set was probably picked from earlier hits. The list shows a part of the results.
Potency is read from the fitted curve at half-maximal effect.

Chain of DNA dC->dU-editing enzyme APOBEC-3F (Homo sapiens) (Q8IUX4 whole entry, looked up): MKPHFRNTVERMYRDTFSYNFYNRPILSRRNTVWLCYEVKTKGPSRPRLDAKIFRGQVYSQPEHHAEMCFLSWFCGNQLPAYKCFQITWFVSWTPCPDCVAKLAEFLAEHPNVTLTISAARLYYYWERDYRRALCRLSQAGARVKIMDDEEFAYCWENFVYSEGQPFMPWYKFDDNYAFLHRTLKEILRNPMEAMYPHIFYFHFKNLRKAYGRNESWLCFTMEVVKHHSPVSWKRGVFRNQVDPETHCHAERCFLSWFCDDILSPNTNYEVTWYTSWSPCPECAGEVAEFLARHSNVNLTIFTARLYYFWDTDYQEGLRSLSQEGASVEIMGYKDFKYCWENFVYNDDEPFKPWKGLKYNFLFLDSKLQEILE

The target of the test is DNA dC->dU-editing enzyme APOBEC-3F (Homo sapiens) (UniProt Q8IUX4). Kind of test: qHTS for inhibitors of Vif-A3F interactions: Cherry picks counterscreen. Also: nearly all actives have a fitted effect of over 65% in size. As to conditions: HeLa A3F-eYFP/Vif cells, eYFP fluorescence, 24 h; series mostly up to 46.1 µM. In a few lines:
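Rescue of Vif-driven A3F-eYFP degradation read as cellular eYFP fluorescence after 24 h compound exposure (several concentrations) in stable HeLa cells; MG132 (2 mM stock) as positive control.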
Background: qHTS replaces the single test concentration by a dilution series.
On to `COc1cc(OC)c(OC)cc1/C=C1\Oc2cc(OCC(=O)N3Cc4ccccc4C[C@H]3C(=O)O)ccc2C1=O`, for which the Potency is 1.84 µM (active). Turning to `CN(C)c1ccc(/C=C/C(=O)c2c(O)c3ccccc3oc2=O)cc1`, the Potency is 4.11 µM (active). The result for `CCOc1ccc2nc(NC(=O)c3nc(SC(C)C)ncc3Cl)sc2c1` reads 11.6 µM (active); that for `O=C1c2ccccc2C(=O)c2cc(N3CCCCC3)ccc21`, 7.04 µM (active). As to `COc1ccccc1NS(=O)(=O)c1cc([N+](=O)[O-])ccc1N/N=C/c1sc(N2CCOCC2)nc1-c1ccccc1`, the Potency is 1.46 µM (active). In the case of `CCOC(=O)/C=c1/s/c(=C\c2c(OC)ccc3ccccc23)c(=O)n1CC(=O)NCC1CCCO1` (configuration not stated), the Potency was 9.94 µM (active). The result for `Cc1ccc(C(=O)CSc2nc(-c3ccccc3)ccc2C#N)cc1` reads 16.4 µM (active); that for `O=c1[nH]c(NCc2ccco2)nnc1Cc1ccccc1Cl`, 12.5 µM (active).

Regarding `CCOC(=O)c1[nH]c(C)c(C(=O)Nc2ccc(C)cc2C)c1C`, the Potency was 2.23 µM (active). In the case of `Cc1noc(C)c1CSc1nc2ccccc2c(=O)n1-c1ccccc1`, the Potency was 3.53 µM (active).

Regarding `C=CCN1C(=O)/C(=C/c2ccc(O)c(OC)c2)S/C1=N/c1nccs1`, the Potency result was “inactive”. The result for `COc1ccc(OC)c(NC(=O)c2cc(-c3cc(C)cc(C)c3O)n[nH]2)c1` reads “inactive”; that for `COc1ccc(OC)c(CNc2nc3ccc(C)cc3n3nnnc23)c1`, 8.2 µM (active); that for `Cc1ccc(NC(=O)c2ccc(NCC3CCCO3)c([N+](=O)[O-])c2)cc1Cl` (configuration not stated), 20.6 µM (active). The result for `COc1cc(/C=C2/SC(=S)N(Cc3ccccc3)C2=O)cc(Cl)c1O` reads 3.96 µM (active); that for `CCn1ncc(/C=N\NC(=O)c2csc3ccccc23)c1C`, 2.5 µM (active); that for `Cc1ccc(S(=O)c2ccc([N+](=O)[O-])c3nonc23)cc1` (configuration not stated), “inactive”. For `O=C(c1cc(-c2ccncc2)nc2ccccc12)N1CCN(c2ccccn2)CC1`, the Potency is 6.27 µM (active).

For the compound `CCOC(=O)CSc1nc2c(c(=O)[nH]1)C(C)(CC)Cc1ccccc1-2` (configuration not stated), the Potency is 5.8 µM (active).

For `COc1ccc(-n2c(O)c(/C=N/NS(=O)(=O)c3cccc([N+](=O)[O-])c3)c3ccccc3c2=O)cc1OC`, the Potency was 14 µM (active). The result for `CC(C)CC[n+]1ccccc1/C=C/c1ccc(N(C)C)cc1` reads 18.4 µM (active); that for `COc1cccc2sc(Nc3nc(-c4cc5ccccc5oc4=O)cs3)nc12`, 3.14 µM (active). For the compound `COc1cc2c3nnc(-c4ccc(F)cc4)c-3cn(Cc3ccc(C)cc3)c2cc1OC`, the Potency is 15.8 µM (active). With `COc1ccc(N=Cc2c(O)n(-c3cccc(C)n3)c(=O)c3ccccc23)c(OC)c1`, the Potency is 23.1 µM (active). On to `Cc1ccc2nc(C)c(C(=O)NN=C3CCCCCC3)n2c1`, for which the Potency entry is “inactive”. Consider `CCOC(=O)N1CCC(Nc2nc3ccccc3n3nnnc23)CC1`, for which the Potency is 18.4 µM (active). As for `COc1cc(SC)ccc1C(=O)N1CCN(c2ccccc2OC)CC1`, the Potency is 3.53 µM (active). Take `COc1ccc(NC(=S)NN(C)C(=S)Nc2ccc(OC)cc2)cc1`: the Potency was 3.14 µM (active). Regarding `O=[N+]([O-])c1ccccc1C1Nc2cccc3cccc(c23)N1`, the Potency result was “inactive”. For `C[C@H]1CN([C@@H](C)CO)C(=O)Cc2cc(NC(=O)CCC(F)(F)F)ccc2O[C@H]1CN(C)S(=O)(=O)c1ccc(F)cc1`, the Potency is 12.5 µM (active). The result for `CN(C)c1ccc(/C=C/c2cc[n+](C)cc2)cc1` reads 17.7 µM (active); that for `CC1CC(C)(C)Nc2ccc(OC(=O)c3ccco3)cc21` (configuration not stated), 18.4 µM (active). As for `COc1cc(CCC(=O)Nc2nnc(C)s2)cc(OC)c1OC`, the figure is 4.44 µM (active); as for `COCCNC(=O)C(=O)Nc1ccc2c(c1)N(S(=O)(=O)c1cccs1)CCC2`, 2.23 µM (active); as for `O=C(NNC1=Nc2cccc3cccc1c23)c1ccc(Br)cc1`, 23.1 µM (active). In the case of `Cc1cccc2c(=O)n3c(cc12)-c1[nH]c2ccccc2c1CC3`, the Potency is 16.4 µM (active). As for `N#CC1=C(N)Oc2cc(N)ccc2C1c1cccc(F)c1` (configuration not stated), the figure is 2.5 µM (active); as for `Cc1cc2nc3c(=O)n(C4CCCCC4)c(=O)[nH]c3nc2cc1N`, 9.2 µM (active); as for `Cc1ccc(C)c(NC(=O)Cn2cc(S(=O)(=O)Cc3cccc(Cl)c3)c3ccccc32)c1`, 6.51 µM (active).

In the case of `O=C1OC(/C(=C\Nc2cc(Cl)ccc2O)[N+](=O)[O-])c2ccccc21` (configuration not stated), the Potency entry was “inactive”.

For `Cc1cc(/C=C2\SC(=Nc3ccccc3)NC2=O)c(C)n1-c1ccc(S(N)(=O)=O)cc1`, the Potency is 1.98 µM (active). The result for `COc1c(-c2ccc(O)c(O)c2)oc2cc(O)cc(O)c2c1=O` reads 12.5 µM (active).

As to `Nc1ccccc1C=C1Cc2ccccc2C1=O`, the Potency is 16.4 µM (active). The result for `Cc1[nH]c2ccccc2c1/C=C/c1cc[n+](C)cc1` reads 6.27 µM (active); that for `N#CC1=C(N)Oc2ccc3ccccc3c2C1c1cccnc1` (configuration not stated), 2.8 µM (active); that for `CCCOc1ccccc1C1CC(=O)NC2=C1C(=O)CCC2` (configuration not stated), 7.04 µM (active).

With `CCOC(=O)Cc1ccc(Nc2nc3cc(-c4sccc4C)sc3c(=O)n2C)cc1`, the Potency was 3.96 µM (active).

Take `COc1ccc2[nH]c3c(c2c1)CCNC3c1ccc([N+](=O)[O-])o1` (configuration not stated): the Potency was 18.4 µM (active). As for `FC(F)(Cl)c1nnc2ccc(Cl)nn12`, the Potency is 6.27 µM (active).

On to `COc1cc2ccccc2cc1C(=O)N/N=C/c1cccs1`, for which the Potency is 1.77 µM (active).

Consider `Cc1ccc2[nH]cc(/C=C/c3cc[n+](C)cc3)c2c1`, for which the Potency is 6.27 µM (active). The result for `O=C1NC(=Nc2ccc(O)cc2)S/C1=C/c1ccco1` reads 12.5 µM (active); that for `COc1ccc2c(c1)N(C)/C(=C/c1cccc[n+]1C)S2`, 14 µM (active); that for `COc1ccc(OCCCC(=O)N2CCN(S(=O)(=O)c3cccc(F)c3)CC2)cc1`, “inactive”. Consider `COc1ccc(C2=NOC(C(=O)NCc3ccc(F)cc3)C2)cc1OC` (configuration not stated), for which the Potency is 5.59 µM (active).

For `CCN1/C(=C\C=C(C(C)=O)C(C)=O)Sc2ccccc21`, the Potency is 14.6 µM (active).

As for `CC(Nc1oc(-c2ccc(COc3ccccc3)o2)nc1C#N)c1ccccc1` (configuration not stated), the Potency result was “inactive”. The result for `COc1cc(/C=C(\C#N)c2nc3ccccc3s2)ccc1OCC(=O)Nc1ccccc1` reads 15.8 µM (active); that for `CN1/C(=C\C=C2/SC(=S)N(CC(=O)O)C2=O)C(C)(C)c2ccccc21`, “inactive”. `Cn1c(=S)c2[nH]c(SCCN3CCCC3)nc2n(C)c1=O`: the Potency result was “inactive”. With `O=C(CSc1nc2ccccc2s1)c1cc2ccccc2o1`, the Potency entry is “inactive”.

As to `COc1ccc(OC)c(Nc2nc(-c3ccncc3)nc3ccccc23)c1`, the Potency result is “inactive”.
